Laboratory results published in PubChem BioAssay (NCI).
About 83,000 compounds went through this panel and 20% of them were active in at least one assay; those are over-represented in the sample as a whole.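 How to read the values: 0–100, growth inhibition (40 = 60% inhibited); 0, no net growth; -100 to 0, cell death (-40 = 40% of starting cells died; -100 = all dead).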 Activity calls are given as the source filed them. How the source made its calls: active means growth percent below 10; inactive means the rest.

Test system: MCF7 breast
Experiment: NCI-60 one-dose screen, 48 h (100 = growth as untreated, 0 = no growth, -100 = all killed)
Settings: 10 µM unless noted

For `COc1cc(CCC[P+](c2ccccc2)(c2ccccc2)c2ccccc2)cc2c1OCO2`, which growth is on record?
The growth was 18.2% (inactive).

Which growth does the source give for `Cc1cc(Cl)nc(NCc2cc(Nc3ccnc4cc(Cl)ccc34)ccc2F)n1` here?
Its growth is 17.4% (inactive).

For `COc1ccc(C2c3ccc4ccccc4c3Oc3nc(C)[nH]c(=O)c32)cc1` (stereo not drawn), which growth is on record?
The growth was 96.1% (inactive).

With `O=C1OC(c2nc3ccccc3s2)=C/C1=C\c1ccc(O)cc1` as the compound, how does the growth read?
Its growth is 100% (inactive).

How did the growth turn out when `Cc1ccc(NS(=O)(=O)c2ccc3c(c2)C2OCCC2C(c2ccc(C(=O)C(C)C)cc2)N3)cc1C` (stereo not drawn) was run?
Its growth is 17.6% (inactive).

How did the growth turn out when `CC1SC(c2ccc(OCc3ccccc3)cc2)N(NC(=O)C(O)(c2ccccc2)c2ccccc2)C1=O` (stereo not drawn) was run?
The growth was 35.7% (inactive).

With `S=C(Cc1ccc2c(c1)CCCC2)N1CCOCC1` as the compound, how does the growth read?
The growth was 94.3% (inactive).

How did the growth turn out when `CC1=CN2C(=O)C3C4=C(CCCC4)SC3N=C2CN1c1c(C)cccc1C` (stereo not drawn) was run?
Its growth is 112% (inactive).

With `CC(=O)n1c(-c2ccc(Cl)cc2)nc2c(c1=O)C(c1ccc(Cl)cc1)c1sc3c(Cl)cccc3c1O2` (stereo not drawn) as the compound, how does the growth read?
Its growth is 5.59% (active).

Which growth does the source give for `O=C(N=c1oc2ccccc2cc1-c1cc2ccccc2[nH]1)c1ccc(Cl)cc1` here?
The growth was 30.4% (inactive).

Which growth does the source give for `Cn1ccc2c(c1=O)C(=O)c1nccc3c1c-2nc1ccccc13` here?
Its growth is -59.1% (active).

How did the growth turn out when `COc1ccccc1CNCCCN1C(=O)c2ccc3c4c(ccc(c24)C1=O)C(=O)N(CCCNCCCCN)C3=O` was run?
The growth was -45.7% (active).

How did the growth turn out when `C=C1C(=O)O[C@H]2[C@H]1CC/C(COC(=O)C(=O)c1cn(C)c3ccc(OC)cc13)=C\CC[C@@]1(C)O[C@@H]21` was run?
Its growth is -34.8% (active).
